# Data from the supplement of paper PMC8728848.
# The full list was thinned out, with the strongest signals kept by preference.
# B1: NK2 (Sus scrofa) (peptide)
# chain: KILRGVCKKIMRTFLRRISKDILTGKK
# Legend:
# Test in all cases: glycan array binding signal (z-score within array); higher = stronger binding
# Settings in all cases: glycan notation: IUPAC condensed, linker removed
# [1] = target: Fuc(a1-2)Gal(b1-3)GalNAc(b1-3)Gal
# Procedure, shortened: (§1)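 Negative Z-scores can be read as non-binding. The Z-score is calculated within each array and then averaged across arrays of one protein sequence at different concentrations or buffers and across linkers. Arrays, 3228 in all, were curated from the Consortium for Functional Glycomics database and kept only where the protein sequence was available.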
# [2] = target: Fuc(a1-2)Gal(b1-3)[Fuc(a1-4)]GlcNAc
# Procedure, shortened: as §1
# [3] = target: Fuc(a1-2)Gal6S(b1-3)GlcNAc6S
# Procedure, shortened: as §1
# [4] = target: Fuc(a1-2)Gal6S(b1-4)Glc6S
# Procedure, shortened: as §1
# [5] = target: Fuc(a1-2)[Gal(a1-3)]Gal(b1-3)GlcNAc(b1-2)Man(a1-3)[Fuc(a1-2)[Gal(a1-3)]Gal(b1-3)GlcNAc(b1-2)Man(a1-6)]Man(b1-4)GlcNAc(b1-4)[Fuc(a1-6)]GlcNAc
# Procedure, shortened: as §1
# [6] = target: Fuc(a1-2)[Gal(a1-3)]Gal(b1-4)GlcNAc(b1-6)GalNAc
# Procedure, shortened: as §1
# [7] = target: Fuc(a1-2)[GalNAc(a1-3)]Gal(b1-4)GlcNAc(b1-6)GalNAc
# Procedure, shortened: as §1
# [8] = target: Fuc(a1-2)[GalNAc(b1-3)]Gal
# Procedure, shortened: as §1
# [9] = target: Fuc(a1-3)[Gal3S(b1-4)]GlcNAc
# Procedure, shortened: as §1
# [10] = target: Fuc(a1-3)[Gal3S(b1-4)]GlcNAc6S
# Procedure, shortened: as §1
# [11] = target: Fuc(a1-3)[GalNAc(b1-4)]GlcNAc
# Procedure, shortened: as §1
# [12] = target: Gal(a1-3)Fuc(a1-2)Gal(b1-4)GlcNAc(b1-3)[Gal(a1-3)Fuc(a1-2)Gal(b1-4)GlcNAc(b1-6)]GalNAc
# Procedure, shortened: as §1
# [13] = target: Gal(a1-3)Gal(b1-4)GlcNAc(b1-3)GalNAc
# Procedure, shortened: as §1
# [14] = target: Gal(a1-4)Gal(b1-4)GlcNAc(b1-3)Gal(b1-4)Glc
# Procedure, shortened: as §1
# [15] = target: Gal(b1-3)GlcNAc(b1-3)GalNAc
# Procedure, shortened: as §1
# [16] = target: Gal(b1-3)[Fuc(a1-4)]GlcNAc(b1-2)Man(a1-3)[Gal(b1-3)[Fuc(a1-4)]GlcNAc(b1-2)Man(a1-6)]Man(b1-4)GlcNAc(b1-4)[Fuc(a1-6)]GlcNAc
# Procedure, shortened: as §1
# [17] = target: Gal(b1-4)GlcNAc(b1-3)Gal(b1-4)GlcNAc(b1-3)Gal(b1-4)GlcNAc(b1-2)Man(a1-3)[Gal(b1-4)GlcNAc(b1-3)Gal(b1-4)GlcNAc(b1-3)Gal(b1-4)GlcNAc(b1-2)Man(a1-6)]Man(b1-4)GlcNAc(b1-4)[Fuc(a1-6)]GlcNAc
# Procedure, shortened: as §1
# [18] = target: Gal(b1-4)GlcNAc(b1-3)Gal(b1-4)GlcNAc(b1-6)[Gal(b1-3)]GalNAc
# Procedure, shortened: as §1
# Gal3S(b1-4)Glc6S = target: Gal3S(b1-4)Glc6S
# Procedure, shortened: as §1
# Gal3S(b1-4)GlcNAc6S = target: Gal3S(b1-4)GlcNAc6S
# Procedure, shortened: as §1
# Gal3S4S(b1-4)GlcNAc = target: Gal3S4S(b1-4)GlcNAc
# Procedure, shortened: as §1
# Gal3S6S(b1-4)GlcNAc = target: Gal3S6S(b1-4)GlcNAc
# Procedure, shortened: as §1
# Gal3S6S(b1-4)GlcNAc6S = target: Gal3S6S(b1-4)GlcNAc6S
# Procedure, shortened: as §1
# Gal4S6S(b1-4)GlcNAc = target: Gal4S6S(b1-4)GlcNAc
# Procedure, shortened: as §1
# Gal6S(b1-3)GlcNAc6S = target: Gal6S(b1-3)GlcNAc6S
# Procedure, shortened: as §1
# Gal6S(b1-4)GlcNAc6S = target: Gal6S(b1-4)GlcNAc6S
# Procedure, shortened: as §1
# [19] = target: GalNAc(a1-3)GalNAc(b1-3)Gal(a1-4)Gal(b1-4)Glc
# Procedure, shortened: as §1
# [20] = target: GalNAc(b1-3)Gal(a1-6)Gal(b1-4)Glc
# Procedure, shortened: as §1
# GalNAc(b1-4)GlcNAc = target: GalNAc(b1-4)GlcNAc
# Procedure, shortened: as §1
# [21] = target: Glc(a1-4)Glc(a1-4)Glc(a1-4)Glc
# Procedure, shortened: as §1
# [22] = target: GlcNAc(a1-6)Gal(b1-4)GlcNAc
# Procedure, shortened: as §1
# [23] = target: GlcNAc(b1-2)Gal(b1-3)GalNAc
# Procedure, shortened: as §1
# [24] = target: GlcNAc(b1-2)Man(a1-3)[GlcNAc(b1-4)][GlcNAc(b1-2)Man(a1-6)]Man(b1-4)GlcNAc(b1-4)[Fuc(a1-6)]GlcNAc
# Procedure, shortened: as §1
# [25] = target: GlcNAc(b1-3)Gal(b1-4)GlcNAc(b1-6)[GlcNAc(b1-3)Gal(b1-3)]GalNAc
# Procedure, shortened: as §1
# [26] = target: GlcNAc(b1-4)Gal(b1-4)GlcNAc
# Procedure, shortened: as §1
# [27] = target: GlcNAc(b1-4)GlcNAc(b1-4)GlcNAc(b1-4)GlcNAc(b1-4)GlcNAc
# Procedure, shortened: as §1
# [28] = target: GlcNAc6S(b1-3)Gal(b1-4)GlcNAc
# Procedure, shortened: as §1
# Kdn(a2-3)Gal(b1-4)Glc = target: Kdn(a2-3)Gal(b1-4)Glc
# Procedure, shortened: as §1
# [29] = target: Neu5Ac(a2-3)Gal(b1-4)GlcNAc(b1-2)Man(a1-3)[GlcNAc(b1-2)Man(b1-4)GlcNAc(b1-2)Man(a1-6)]Man(b1-4)GlcNAc(b1-4)GlcNAc
# Procedure, shortened: as §1
# [30] = target: Neu5Ac(a2-3)Gal(b1-4)GlcNAc(b1-3)Gal(b1-4)GlcNAc(b1-3)GalNAc
# Procedure, shortened: as §1
# [31] = target: Neu5Ac(a2-3)Gal(b1-4)GlcNAc(b1-6)GalNAc
# Procedure, shortened: as §1
# [32] = target: Neu5Ac(a2-3)Gal(b1-4)[Fuc(a1-3)]GlcNAc(b1-3)Gal
# Procedure, shortened: as §1
# [33] = target: Neu5Ac(a2-3)[Neu5Ac(a2-6)]GalNAc
# Procedure, shortened: as §1
# Neu5Ac(a2-6)Gal = target: Neu5Ac(a2-6)Gal
# Procedure, shortened: as §1
# [34] = target: Neu5Ac(a2-6)Gal(b1-4)GlcNAc(b1-2)Man(a1-6)[GlcNAc(b1-2)Man(a1-3)]Man(b1-4)GlcNAc(b1-4)GlcNAc
# Procedure, shortened: as §1
# [35] = target: Neu5Ac(a2-6)Gal(b1-4)GlcNAc(b1-2)Man(a1-6)[Man(a1-3)]Man(b1-4)GlcNAc(b1-4)GlcNAc
# Procedure, shortened: as §1
# [36] = target: Neu5Ac(a2-6)Gal(b1-4)GlcNAc(b1-3)Gal(b1-4)GlcNAc(b1-3)[Neu5Ac(a2-6)Gal(b1-4)GlcNAc(b1-3)Gal(b1-4)GlcNAc(b1-6)]GalNAc
# Procedure, shortened: as §1
# [37] = target: Neu5Ac(a2-6)Gal(b1-4)GlcNAc(b1-6)[Gal(b1-3)GlcNAc(b1-3)]Gal(b1-4)Glc
# Procedure, shortened: as §1
# [38] = target: Neu5Ac(a2-6)Gal(b1-4)GlcNAc(b1-6)[Gal(b1-3)]GalNAc
# Procedure, shortened: as §1
# [39] = target: Neu5Ac(a2-6)GlcNAc(b1-4)GlcNAc
# Procedure, shortened: as §1
# [40] = target: Neu5Ac(a2-8)Neu5Ac(a2-3)Gal(b1-4)Glc
# Procedure, shortened: as §1
# [41] = target: Neu5Gc(a2-3)Gal(b1-3)GlcNAc
# Procedure, shortened: as §1
binder,measurement,setting,value
B1,glycan array binding signal (z-score),[1],0.02
same,glycan array binding signal (z-score),[2],-0.178
same,glycan array binding signal (z-score),[3],2.03
same,glycan array binding signal (z-score),[4],2.24
same,glycan array binding signal (z-score),[5],0.527
same,glycan array binding signal (z-score),[6],0.282
same,glycan array binding signal (z-score),[7],-1.05
same,glycan array binding signal (z-score),[8],-0.991
same,glycan array binding signal (z-score),[9],0.36
same,glycan array binding signal (z-score),[10],1.58
same,glycan array binding signal (z-score),[11],0.101
same,glycan array binding signal (z-score),[12],-0.533
same,glycan array binding signal (z-score),[13],0.826
same,glycan array binding signal (z-score),[14],0.785
same,glycan array binding signal (z-score),[15],-0.33
same,glycan array binding signal (z-score),[16],-0.004
same,glycan array binding signal (z-score),[17],0.462
same,glycan array binding signal (z-score),[18],2.04
same,glycan array binding signal (z-score),Gal3S(b1-4)Glc6S,1.67
same,glycan array binding signal (z-score),Gal3S(b1-4)GlcNAc6S,4.29
same,glycan array binding signal (z-score),Gal3S4S(b1-4)GlcNAc,2.81
same,glycan array binding signal (z-score),Gal3S6S(b1-4)GlcNAc,2.92
same,glycan array binding signal (z-score),Gal3S6S(b1-4)GlcNAc6S,3.98
same,glycan array binding signal (z-score),Gal4S6S(b1-4)GlcNAc,2.26
same,glycan array binding signal (z-score),Gal6S(b1-3)GlcNAc6S,3.16
same,glycan array binding signal (z-score),Gal6S(b1-4)GlcNAc6S,2.85
same,glycan array binding signal (z-score),[19],-0.58
same,glycan array binding signal (z-score),[20],-0.616
same,glycan array binding signal (z-score),GalNAc(b1-4)GlcNAc,-0.865
same,glycan array binding signal (z-score),[21],0.05
same,glycan array binding signal (z-score),[22],-1.07
same,glycan array binding signal (z-score),[23],-0.471
same,glycan array binding signal (z-score),[24],-1.11
same,glycan array binding signal (z-score),[25],0.144
same,glycan array binding signal (z-score),[26],0.592
same,glycan array binding signal (z-score),[27],0.06
same,glycan array binding signal (z-score),[28],-0.015
same,glycan array binding signal (z-score),Kdn(a2-3)Gal(b1-4)Glc,0.105
same,glycan array binding signal (z-score),[29],-0.411
same,glycan array binding signal (z-score),[30],2.37
same,glycan array binding signal (z-score),[31],1.14
same,glycan array binding signal (z-score),[32],-0.39
same,glycan array binding signal (z-score),[33],0.24
same,glycan array binding signal (z-score),Neu5Ac(a2-6)Gal,-0.071
same,glycan array binding signal (z-score),[34],0.794
same,glycan array binding signal (z-score),[35],-0.656
same,glycan array binding signal (z-score),[36],0.794
same,glycan array binding signal (z-score),[37],-0.41
same,glycan array binding signal (z-score),[38],-1.1
same,glycan array binding signal (z-score),[39],-0.816
same,glycan array binding signal (z-score),[40],-0.889
same,glycan array binding signal (z-score),[41],-0.108
